# Reference: PubChem BioAssay (Tox21)
# Values joined by “and” are separate entries in the source; they are usually repeats but may differ in a detail not shown here. Equal values may be shown once. Inconclusive results are not listed. Where a call stands in place of a potency, no number is given. The source holds several records for some structures; these can differ, active in one and inactive in another. Active and inactive are the calls of the source. Unless noted, calls follow the shape of the full dose curve.
# How the values were obtained:
# [1] = Nuclear factor erythroid 2-related factor 2/antioxidant responsive element (Nrf2/ARE) small molecule agonists: qHTS cell viability counter screen in human keratinocytes (AID 1919968; active = well fitted curve in the direction sought with a large enough effect in the repeat runs; an effect the other way counts as inactive or inconclusive; also: nearly all actives have a fitted effect of over 55% in size; also: potency is read from the fitted curve at half-maximal effect)
# Outline: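 Seed 1,500 KeratinoSens cells per well, then incubate 5 h at 37 C/5% CO2. Add compounds in DMSO and incubate 23 h. Add CellTiter-Fluor, wait 1 h and read fluorescence.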
# [2] = molecular target: KiSS-1 receptor (Homo sapiens) (UniProt Q969F8); test: Human kisspeptin (KISS1R) small molecule agonists, calcium flux assay in KISS1R-HEK293 cells (AID 1920064; active = well fitted curve in the direction sought with a large enough effect in the repeat runs; an effect the other way counts as inactive or inconclusive)
# Outline: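 Cells plated and incubated 18 h; dye added, 1 h at 37 C; compounds in DMSO pinned in; signal read at 480/540 nm every second for 3 min. Each compound tested at 15 concentrations in triplicate.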
# [3] = G protein-coupled receptor (GPCR) small molecule agonists, calcium flux assay: HEK293 wild type cell line counter screen (AID 1920065)
# Outline: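 Counter-screen of the Tox21 10K library for non-specific calcium release: dye-loaded cells received compounds in DMSO and were monitored by kinetic fluorescence (480/540 nm, 3 min). Fifteen concentrations, run in triplicate.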
# [4] = p53 small molecule agonists, cell-based qHTS assay with human liver microsomes (AID 1963577);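 also: p53 response element beta-lactamase reporter cells with liver microsomes plus NADPH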
# Outline: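 HLM-supplemented p53RE-bla reporter assay: 16 h compound exposure at 37 C, microsomes and NADPH each 0.5 mg/mL final, read by fluorescence intensity.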
# [5] = p53 small molecule agonists, cell-based qHTS assay with rat liver microsomes (AID 1963578)
# Outline: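 Quantitative HTS of the Tox21 10K library: p53RE-bla cells, rat liver microsomes plus NADPH at 0.5 mg/mL final each, 16 h at 37 C, beta-lactamase fluorescence detection.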
# [6] = p53 small molecule agonists, cell-based qHTS assay with human liver microsomes: qHTS cell viability counter screen (AID 1963579); also: nearly all actives have a fitted effect of over 45% in size
# Outline: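 Viability of p53RE-bla cells is measured as CellTiter-Glo luminescence following a 16 h, 37 C incubation with compound, liver microsomes from human donors and NADPH.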
# [7] = p53 small molecule agonists, cell-based qHTS assay with rat liver microsomes: qHTS cell viability counter screen (AID 1963580); also: nearly all actives have a fitted effect of over 45% in size
# Outline: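 Intracellular ATP, by CellTiter-Glo luminescence, defines viability. HCT-116 p53RE-bla cells, 4,000 per well, were compound-treated in the presence of rat liver microsomes and NADPH for 16 h at 37 C.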
# [8] = p53 small molecule agonists, cell-based qHTS assay: qHTS cell viability counter screen (AID 1963581); also: nearly all actives have a fitted effect of over 45% in size
# Outline: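 Cells: HCT-116 with p53 response element-driven beta-lactamase. Treatment: 16 h, 37 C, compounds in DMSO. Read: CellTiter-Glo luminescence after 30 min RT.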
# [9] = p53 small molecule agonists, cell-based qHTS assay (AID 1963582; active = well fitted activation curve with a large enough effect in the signal ratio in the repeat runs, not every such curve was filed as active; the % refers to the signal ratio)
# Outline: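 Quantitative HTS in p53RE-bla cells: after a 5 h settling period, compounds delivered in DMSO were left on cells for 16 h at 37 C, and reporter induction was measured as fluorescence following 2 h substrate loading.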
# [10] = molecular target: 5-hydroxytryptamine receptor 2A (Homo sapiens) (UniProt P28223); test: 5-hydroxytryptamine receptor 2A (HTR2A) small molecule antagonists, cell-based qHTS assay (AID 1963586); also: nearly all actives have a fitted effect of over 45% in size
# Outline: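 Antagonist-mode intracellular calcium assay: DOI (4 nM) added after 5 min compound pre-incubation at room temperature to dye-loaded HTR2A-CHO cells. Fluorescence followed for 3 min, sampled every second.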
# [11] = molecular target: 5-hydroxytryptamine receptor 2A (Homo sapiens) (UniProt P28223); test: 5-hydroxytryptamine receptor 2A (HTR2A) small molecule agonists, cell-based qHTS assay (AID 1963587); also: nearly all actives have a fitted effect of over 30% in size; also: potency is read from the fitted curve at half-maximal effect
# Outline: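 Kinetic calcium-flux fluorescence (2 min, 1 sec intervals) after compound addition in agonist mode. HTR2A-CHO cells were cultured 18 h, then dye-loaded 1 h at 37 C.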
# [12] = molecular target: Muscarinic acetylcholine receptor M1 (Homo sapiens) (UniProt P11229); test: Cholinergic receptor muscarinic 1 (CHRM1) small molecule antagonists, cell-based qHTS assay (AID 1963588); also: nearly all actives have a fitted effect of over 40% in size
# Outline: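 CHRM1-CHO calcium-flux assay, antagonist mode. Cells were seeded 18 h, dye-loaded 1 h at 37 C and given compound for 5 min at RT, then acetylcholine was added at 50nM. FDSS fluorescence was read 3 min; 15 concentrations, three runs.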
# [13] = molecular target: Muscarinic acetylcholine receptor M1 (Homo sapiens) (UniProt P11229); test: Cholinergic receptor muscarinic 1 (CHRM1) small molecule agonists, cell-based qHTS assay (AID 1963589); also: nearly all actives have a fitted effect of over 35% in size; also: potency is read from the fitted curve at half-maximal effect
# Outline: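 Agonist-mode qHTS in CHO cells stably carrying human muscarinic M1. Intracellular calcium is tracked by fluorescence every second after compound transfer; each compound runs at 15 concentrations in three independent runs.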
# [14] = cAMP Responsive Elements (CRE) small molecule agonists, cell-based qHTS assay (AID 1963590)
# Outline: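 Agonist mode qHTS in CRE-bla HEK 293T cells: compounds dosed from DMSO for 3 h at 37 C/5% CO2, followed by LiveBLAzer B/G FRET substrate for 2 h at room temperature.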
# [15] = cAMP Responsive Elements (CRE) small molecule antagonists, cell-based qHTS assay (AID 1963591; active = well fitted inhibition curve with a large enough effect in the signal ratio in the repeat runs, not every such curve was filed as active; the % refers to the signal ratio)
# Outline: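 Antagonist mode: test compounds are co-incubated with the adenylyl cyclase activator NKH477 (0.25 uM final) on CRE-bla HEK293T cells for 3 h at 37 °C, followed by LiveBLAzer substrate loading.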
# [16] = molecular target: Beta-2 adrenergic receptor (Homo sapiens) (UniProt P07550); test: Adrenergic beta2 receptor (ADRB2) small molecule antagonists, cell-based qHTS assay (AID 1963592); also: series mostly up to about 92 µM; nearly all actives have a fitted effect of over 50% in size
# Outline: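 Cells (CHO, stable ADRB2 overexpression) incubated 18-20hr at 37C; compounds added from DMSO; agonist mix (1nM isoproterenol, 100uM IBMX, 25uM Ro-20-1724) added; 0.5hr RT; d2-cAMP and anti-cAMP-cryptate added; 1hr RT; 665/615 nm read.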
# [17] = molecular target: Beta-2 adrenergic receptor (Homo sapiens) (UniProt P07550); test: Adrenergic beta2 receptor (ADRB2) small molecule agonists, cell-based qHTS assay (AID 1963593);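 also: CHO cells stably overexpressing human ADRB2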
# Outline: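 CHO cells stably over-expressing ADRB2 were plated overnight at 37C, then dosed with compounds plus a stimulation mix containing 100uM IBMX and 25uM Ro-20-1724 for 0.5hr at room temperature. cAMP was measured by HTRF competition, 1hr.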
# [18] = molecular target: D(2) dopamine receptor (Homo sapiens) (UniProt P14416); test: Dopamine D2 receptor (DRD2) small molecule agonists, cell-based qHTS assay (AID 1963594); also: nearly all actives have a fitted effect of over 35% in size
# Outline: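 cAMP accumulation in DRD2-HEK293 cells measured by HTRF after 1 h detection; compounds added 10 min before NKH477 (200nM […]) forskolin-analogue stimulation, 30 min at room temperature, with Ro20-1724 present at 0.1 mM final.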
# [19] = molecular target: D(2) dopamine receptor (Homo sapiens) (UniProt P14416); test: Dopamine D2 receptor (DRD2) small molecule antagonists, cell-based qHTS assay (AID 1963595; active = well fitted inhibition curve with a large enough effect in the signal ratio in the repeat runs, with a control signal flat; the % refers to the signal ratio)
# Outline: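 In this cell-based antagonist screen, compounds act for 10 min at room temperature before a 30 min challenge with 12 nM quinpirole and 200 nM NKH477. cAMP is quantified by HTRF competition in DRD2-HEK293 cells containing 0.1 mM Ro20-1724.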
# [20] = molecular target: Gonadotropin-releasing hormone receptor (Homo sapiens) (UniProt P30968); test: Human gonadotropin-releasing hormone receptor (GnRHR) small molecule agonists, calcium flux assay in GnRHR-HEK293 cells (AID 1920063); also: nearly all actives have a fitted effect of over 35% in size; also: potency is read from the fitted curve at half-maximal effect
# Outline: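 Cells: HEK293 stably expressing human GnRHR. Steps: overnight (18 h) culture, 1 h calcium dye loading at 37 C, compound addition, kinetic fluorescence read at 480/540 nm. Each compound tested at 15 concentrations in triplicate.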
# Muscarinic acetylcholine receptor M1 (Homo sapiens), sequence (P11229 whole entry, looked up): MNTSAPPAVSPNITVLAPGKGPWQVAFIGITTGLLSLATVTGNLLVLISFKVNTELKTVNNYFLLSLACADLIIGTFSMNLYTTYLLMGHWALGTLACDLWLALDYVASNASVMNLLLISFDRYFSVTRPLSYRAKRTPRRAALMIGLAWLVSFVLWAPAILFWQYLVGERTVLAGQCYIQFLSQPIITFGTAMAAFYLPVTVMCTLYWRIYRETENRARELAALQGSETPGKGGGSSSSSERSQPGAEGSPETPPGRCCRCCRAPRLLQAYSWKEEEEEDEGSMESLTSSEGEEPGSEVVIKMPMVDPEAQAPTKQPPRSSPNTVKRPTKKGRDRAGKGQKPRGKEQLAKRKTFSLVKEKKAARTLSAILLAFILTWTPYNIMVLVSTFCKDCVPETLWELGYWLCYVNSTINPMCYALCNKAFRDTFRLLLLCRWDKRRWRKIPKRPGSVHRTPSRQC
# Gonadotropin-releasing hormone receptor (Homo sapiens), sequence (P30968 whole entry, looked up): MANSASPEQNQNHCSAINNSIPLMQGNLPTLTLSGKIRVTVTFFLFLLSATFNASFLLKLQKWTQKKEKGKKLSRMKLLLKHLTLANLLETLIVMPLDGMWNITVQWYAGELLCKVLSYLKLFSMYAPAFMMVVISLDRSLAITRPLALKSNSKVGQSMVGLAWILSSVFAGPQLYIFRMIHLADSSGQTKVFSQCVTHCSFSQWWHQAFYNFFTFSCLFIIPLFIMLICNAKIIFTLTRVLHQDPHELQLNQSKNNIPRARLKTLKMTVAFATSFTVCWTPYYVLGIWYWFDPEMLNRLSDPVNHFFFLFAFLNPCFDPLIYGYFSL
# D(2) dopamine receptor (Homo sapiens), sequence (P14416 whole entry, looked up): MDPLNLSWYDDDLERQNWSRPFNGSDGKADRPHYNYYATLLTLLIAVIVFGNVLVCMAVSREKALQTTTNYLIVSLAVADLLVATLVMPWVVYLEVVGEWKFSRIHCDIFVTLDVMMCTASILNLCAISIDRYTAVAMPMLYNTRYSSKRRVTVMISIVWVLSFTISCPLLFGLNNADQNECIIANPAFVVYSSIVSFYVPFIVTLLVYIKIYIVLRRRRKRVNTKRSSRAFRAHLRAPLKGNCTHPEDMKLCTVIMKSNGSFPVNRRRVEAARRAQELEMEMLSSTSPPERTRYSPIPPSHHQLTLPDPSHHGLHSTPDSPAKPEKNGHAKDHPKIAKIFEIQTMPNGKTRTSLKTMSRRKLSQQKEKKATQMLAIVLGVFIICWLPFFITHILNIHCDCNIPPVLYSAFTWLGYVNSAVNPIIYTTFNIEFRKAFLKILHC
# KiSS-1 receptor (Homo sapiens), sequence (Q969F8 whole entry, looked up): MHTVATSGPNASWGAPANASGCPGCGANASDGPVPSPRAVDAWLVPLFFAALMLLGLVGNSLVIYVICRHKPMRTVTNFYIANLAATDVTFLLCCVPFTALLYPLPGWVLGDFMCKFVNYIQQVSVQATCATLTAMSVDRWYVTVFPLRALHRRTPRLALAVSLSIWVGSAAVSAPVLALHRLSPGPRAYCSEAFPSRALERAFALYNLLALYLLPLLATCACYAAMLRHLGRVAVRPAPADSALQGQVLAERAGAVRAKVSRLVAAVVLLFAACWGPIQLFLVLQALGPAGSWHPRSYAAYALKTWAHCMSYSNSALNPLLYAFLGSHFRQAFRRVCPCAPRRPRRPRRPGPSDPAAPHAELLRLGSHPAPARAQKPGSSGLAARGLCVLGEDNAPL
# Beta-2 adrenergic receptor (Homo sapiens), sequence (P07550 whole entry, looked up): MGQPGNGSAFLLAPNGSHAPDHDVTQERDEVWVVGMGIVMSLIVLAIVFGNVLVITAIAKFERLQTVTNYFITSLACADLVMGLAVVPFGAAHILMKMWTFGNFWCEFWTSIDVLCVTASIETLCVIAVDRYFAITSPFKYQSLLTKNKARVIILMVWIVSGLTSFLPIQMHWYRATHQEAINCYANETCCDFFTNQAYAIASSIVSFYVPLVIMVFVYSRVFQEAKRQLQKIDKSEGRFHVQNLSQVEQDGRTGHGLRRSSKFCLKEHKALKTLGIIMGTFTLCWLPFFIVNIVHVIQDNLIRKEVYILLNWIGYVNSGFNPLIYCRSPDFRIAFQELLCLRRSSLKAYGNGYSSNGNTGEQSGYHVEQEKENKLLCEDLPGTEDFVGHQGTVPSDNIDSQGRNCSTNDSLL
# 5-hydroxytryptamine receptor 2A (Homo sapiens), sequence (P28223 whole entry, looked up): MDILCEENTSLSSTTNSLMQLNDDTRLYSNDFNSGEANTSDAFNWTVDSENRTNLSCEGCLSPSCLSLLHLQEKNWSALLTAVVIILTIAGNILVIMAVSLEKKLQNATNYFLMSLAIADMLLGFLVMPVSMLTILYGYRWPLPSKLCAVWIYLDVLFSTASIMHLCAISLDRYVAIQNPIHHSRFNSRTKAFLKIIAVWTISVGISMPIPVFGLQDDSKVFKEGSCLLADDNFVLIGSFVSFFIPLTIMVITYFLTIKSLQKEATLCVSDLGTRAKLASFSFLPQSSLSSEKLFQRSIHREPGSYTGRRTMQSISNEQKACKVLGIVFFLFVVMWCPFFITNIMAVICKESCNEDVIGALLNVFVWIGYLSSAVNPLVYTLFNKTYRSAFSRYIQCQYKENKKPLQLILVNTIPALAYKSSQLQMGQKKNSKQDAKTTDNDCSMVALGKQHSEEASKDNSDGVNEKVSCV
SMILES,Potency [1],Potency [2],Potency [3],Potency [4],Potency [5],Potency [6],Potency [7],Potency [8],Potency [9],Potency [10],Potency [11],Potency [12],Potency [13],Potency [14],Potency [15],Potency [16],Potency [17],Potency [18],Potency [19],Potency [20]
CC(C)CCCC(C)CCO (stereo unspecified),inactive,inactive,inactive,inactive,inactive,inactive,inactive,inactive,inactive,inactive,inactive,inactive,inactive,inactive,inactive,inactive,inactive,inactive,inactive,–
CC(=O)[C@@]1(O)CC[C@H]2[C@@H]3CCC4=CC(=O)CC[C@]4(C)[C@H]3CC[C@@]21C,inactive,inactive,inactive,–,–,inactive,inactive,inactive,–,–,–,–,–,–,–,inactive,inactive,inactive,inactive,inactive
C/C(=C(\CCO)SS/C(CCO)=C(\C)N(C=O)Cc1cnc(C)nc1N)N(C=O)Cc1cnc(C)nc1N,inactive,–,inactive,inactive,inactive,inactive,inactive,inactive,inactive,inactive,inactive,inactive,inactive,–,–,inactive,inactive,inactive,inactive,inactive
N=C(N=C(N)N)N1CCOCC1,inactive,inactive,–,inactive,inactive,inactive,inactive,inactive,inactive,inactive,inactive,inactive,inactive,inactive,inactive,inactive,inactive,inactive,–,inactive
COC(=O)c1ccccc1C,inactive,–,inactive,inactive,inactive,inactive,inactive,inactive,inactive,inactive,inactive,inactive,inactive,inactive,inactive,inactive,inactive,–,–,inactive
C[C@]12CC[C@@H]3c4ccc(O)cc4CC[C@H]3[C@@H]1CCC2=O,inactive,inactive,inactive,–,–,inactive,inactive,inactive,–,–,–,–,–,–,inactive,inactive,–,inactive,inactive,inactive
CCN(CC)c1ccc(C=O)c(O)c1,inactive,inactive,–,inactive,–,inactive,inactive,inactive,inactive,inactive,inactive,inactive,inactive,inactive,inactive,inactive,inactive,inactive,inactive,inactive
Nc1ccc(O)cc1,71.2 µM (active) and inactive,inactive,inactive,–,–,inactive,inactive,–,–,–,inactive,inactive,inactive,–,inactive,inactive,inactive,inactive,inactive,inactive
CC/C=C\CC1=C(C)CCC1=O,inactive,inactive,inactive,inactive,inactive,inactive,inactive,inactive,inactive,inactive,inactive,inactive,–,inactive,inactive,inactive,inactive,inactive,inactive,–
O=P(O)(O)O,inactive,inactive,inactive,–,–,inactive,inactive,–,–,inactive,inactive,inactive,inactive,inactive,inactive,inactive,inactive,inactive,inactive,inactive
C[N+]1([O-])CCOCC1,inactive,–,inactive,inactive,inactive,inactive,–,inactive,inactive,inactive,inactive,inactive,inactive,inactive,inactive,inactive,inactive,inactive,inactive,inactive
Nc1ccccc1N,inactive,–,inactive,inactive,inactive,inactive,inactive,inactive,inactive,inactive,50.1 µM (active) and 30.9 µM (active),inactive,56.2 µM (active) and inactive,–,–,inactive,–,inactive,inactive,35.5 µM (active)
CCCCCCCCOC(=O)CCCCCCCCC(=O)OCCCCCCCC,inactive,–,inactive,inactive,inactive,inactive,inactive,inactive,inactive,inactive,inactive,inactive,inactive,inactive,inactive,inactive,inactive,inactive,inactive,inactive
NS(=O)(=O)c1ccc(NC(=O)CCC(=O)O)cc1,inactive,–,inactive,inactive,inactive,inactive,inactive,inactive,inactive,inactive,inactive,inactive,inactive,inactive,inactive,inactive,inactive,inactive,inactive,inactive
